PostGolgi yeast = growth inhibition of a yeast mutant, post-Golgi transport screen. post-Golgi transport phenotypic cell assay. inhibition, % at 10 µM. 98,000 tested, 0.9% active. AID 739;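 further: yeast cells grown in 1536-well plates; yeast grown about 18 h at 30C before absorbance read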
MT1-MMP txn act = MT1-MMP promoter transcription activation | HT1080 MT1-MMP promoter luciferase reporter, luminescence, overnight; hits give high values | activation factor at 10 µM | 86,000 tested, 0.16% active | AID 750;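 active means activation factor of at least 2 for MT1-MMP transcription at 10 µM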
PostGolgi ctrl = yeast control strain growth, post-Golgi counter-screen. 98,000 tested, 5% active. efflux-deficient yeast background strain, growth absorbance A615, 16 h. AID 738. inhibition, % at 10 µM
Measles CPE = protection of cells from measles virus; 140,000 tested, 1.5% active; protection (pct of control), % at 4 µM; Measles virus-infected cells, CPE protection, absorbance; in the data active means protection mostly above about 24%, no sharp cut-off; inactive means mostly below about 26%
* marks the source's active call; other numbers are inactive results; nt = not tested or not shown. Only some compounds are listed: those with a hit (about 5.3% of all), similar ones and a draw of the others. Unless noted, no stated cut-off is given here; in the data, active means inhibition above about 30%; inactive means the rest.

SMILES	PostGolgi yeast	MT1-MMP txn act	PostGolgi ctrl	Measles CPE
O=[N+]([O-])c1nn(-c2ccc3c(c2)OCCO3)n(O)c1=Nc1ccccc1	nt	nt	nt	23.0
COC(=O)c1ccc(C(NC(=O)OCc2ccccc2)/C(I)=C/[C@@H](C)C(=O)NCc2ccncc2)cc1 (some centres not stated)	nt	1	nt	nt
O=C(CSc1nc(Nc2ccccc2)nc(N2CCOCC2)n1)N1CCc2ccccc21	-2.5	1	53.6*	16.2
O=C(CSc1ncccc1-c1nc2ccccc2[nH]1)NCc1ccco1	33.9*	1	13.0	22.9
CCCn1c(N2CCN(CC(=O)NCc3cccs3)CC2)nc2ccccc21	3.1	1	6.4	60.7*
Cc1cc(NC(=O)c2ccc3nc(C)sc3c2)no1	8.0	1.3	3.7	59.6*
Cc1cccc(NC(=O)c2sc(Cl)nc2C)c1C	nt	nt	nt	9.6
CCOC(=O)N1CCN(S(=O)(=O)c2ccc(C(=O)Nc3nnc(CSC)o3)cc2)CC1	nt	nt	nt	3.5
CCCc1nc(SCC(=O)N2CCc3ccccc32)c2c(=O)n(C)c(=O)n(C)c2n1	nt	1.1	nt	nt
c1ccc(-c2cc3c(ccc4nonc43)nn2)cc1	-1.0	1.1	9.8	12.0
CCSc1nc(N)nc(-c2cccs2)c1C#N	28.4	nt	40.3*	26.1
CCOc1ccc(NC(=S)N2CCC(N(C)CCN3CCOCC3)CC2)cc1	nt	nt	nt	7.1
CCOC(=O)c1c(-c2ccc(OC)cc2)csc1NC(=O)COc1ccc2c(C)cc(=O)oc2c1	nt	nt	nt	9.0
O=C(NNC(=S)NC(=O)C12CC3CC(CC(C3)C1)C2)c1ccncc1	41.7*	nt	48.3*	3.4
Cc1ccc(-c2csc(=Nc3cccnc3)n2CCCn2ccnc2)cc1C	nt	nt	nt	32.5
Fc1ccc(-c2nc3nc4ccccc4nc3n2Cc2ccco2)cc1	5.3	1.4	32.5*	3.8
COc1ccc(NC(=O)C(NC(=O)c2ccc(=O)[nH]c2)c2ccc(C)cc2)cc1 (configuration not stated)	nt	nt	nt	32.8*
CCc1ccc(NC(=O)C2(c3ccccc3)CC2(Cl)Cl)cc1 (configuration not stated)	-2.2	nt	30.7*	5.0
CCOC(=O)Nc1ccc(Oc2ccccc2)cc1	-7.1	1.3	6.9	16.3
CN1c2ccccc2C(C)(C)C12CC(c1ccc(S(=O)(=O)N3CCCCC3)cc1)=NO2 (configuration not stated)	nt	nt	nt	63.5*
CN=C(Nc1ccc(Cl)cc1)c1ccc(C(F)(F)F)cc1	15.3	nt	9.9	2.5
Cc1cc2c(=O)n(Cc3ccco3)c(SCC(=O)N3CCCc4ccccc43)nc2s1	4.2	0.8	31.6*	17.9
Nc1ccc(S(=O)(=O)N2CCCc3ccccc32)cc1	-2.0	1.1	8.7	3.1
COc1ccc(S(=O)(=O)N2CC(O)CC2C(=O)OCc2nc3sc(C)c(C)c3c(=O)[nH]2)cc1 (configuration not stated)	nt	nt	nt	8.4
Cc1cc(C)n(-c2nc3c(c(=O)[nH]c(=O)n3C)n2Cc2ccccc2)n1	-3.8	0.9	11.7	6.3
SMILES	PostGolgi yeast	MT1-MMP txn act	PostGolgi ctrl	Measles CPE
COC(=O)[C@@]1(Cc2ccccc2)[C@H]2c3cc(C(=O)N(C)C)n(Cc4ccc(S(C)(=O)=O)cc4)c3C[C@H]2CN1C(=O)c1ccccc1	nt	1.1	nt	nt
C=C(C)Cn1c(SCC)nc2ccccc2c1=O	0.6	1	44.3*	27.8*
CCOC(=O)C1CN(S(=O)(=O)c2ccc(OC)cc2)c2cc(S(=O)(=O)CC)ccc2O1 (configuration not stated)	-10.2	nt	24.6	10.4
O=C(Nc1nnc(C2CC2)o1)c1ccc(S(=O)(=O)N2CCCc3ccccc32)cc1	33.3*	nt	2.7	5.7
CCC(C)NCCOCCSc1ccc(Cl)cc1 (configuration not stated)	-31.5	nt	1.5	52.0*
N#C/C(=C\c1ccc(-c2ccc([N+](=O)[O-])cc2Br)o1)C(=O)N1CCN(c2ccccc2)CC1	nt	nt	nt	12.4
CC(C)=C1C2CCC1C1C(=O)N(NC(=O)COc3ccc(C(C)(C)C)cc3)C(=O)C21 (configuration not stated)	-8.0	nt	25.4	1.4
CCOc1nc(N2CCOCC2)nc(C)c1[N+](=O)[O-]	nt	nt	nt	10.3
C=CCn1c(SCC(=O)N2CCc3ccccc3C2)nc2sc(CC)cc2c1=O	nt	nt	nt	14.5
COc1cccc(OCCCCN2CC(C)OC(C)C2)c1 (configuration not stated)	85.8*	1	43.2*	14.9
CC1(C)CC(=O)C(C=NCCN2CCN(CCCCS(=O)(=O)O)CC2)=C(O)C1	5.6	1.1	32.5*	19.6
O=C(N/N=C/c1ccc(F)cc1)c1sccc1OCc1ccc(F)cc1	5.9	nt	34.0*	4.8
O=C(Oc1ccccc1[N+](=O)[O-])c1cccnc1	2.5	nt	28.8	28.8*
CCn1c(C)nc2cc(-c3nnc(-c4c(-c5ccccc5)noc4C)o3)ccc21	3.9	1.1	12.1	50.2*
C=CCOc1ccc(CNc2ccc(NC(=O)CC(C)C)cc2)cc1OC	nt	nt	nt	2.1
Cc1cc(C)nc(NC(=NCCc2c[nH]c3ccccc23)NC(=O)c2ccco2)n1	11.2	0.9	41.8*	5.7

From PubChem BioAssay
